Calls of active or inactive are those of the source. Rule for the calls: active = hit-call score of the fitted dose curve at least 0.9, where 1 is the maximum; inactive = score below 0.9.

Sequence of Hypoxia-inducible factor 1-alpha (Homo sapiens) (Q16665 whole entry, looked up): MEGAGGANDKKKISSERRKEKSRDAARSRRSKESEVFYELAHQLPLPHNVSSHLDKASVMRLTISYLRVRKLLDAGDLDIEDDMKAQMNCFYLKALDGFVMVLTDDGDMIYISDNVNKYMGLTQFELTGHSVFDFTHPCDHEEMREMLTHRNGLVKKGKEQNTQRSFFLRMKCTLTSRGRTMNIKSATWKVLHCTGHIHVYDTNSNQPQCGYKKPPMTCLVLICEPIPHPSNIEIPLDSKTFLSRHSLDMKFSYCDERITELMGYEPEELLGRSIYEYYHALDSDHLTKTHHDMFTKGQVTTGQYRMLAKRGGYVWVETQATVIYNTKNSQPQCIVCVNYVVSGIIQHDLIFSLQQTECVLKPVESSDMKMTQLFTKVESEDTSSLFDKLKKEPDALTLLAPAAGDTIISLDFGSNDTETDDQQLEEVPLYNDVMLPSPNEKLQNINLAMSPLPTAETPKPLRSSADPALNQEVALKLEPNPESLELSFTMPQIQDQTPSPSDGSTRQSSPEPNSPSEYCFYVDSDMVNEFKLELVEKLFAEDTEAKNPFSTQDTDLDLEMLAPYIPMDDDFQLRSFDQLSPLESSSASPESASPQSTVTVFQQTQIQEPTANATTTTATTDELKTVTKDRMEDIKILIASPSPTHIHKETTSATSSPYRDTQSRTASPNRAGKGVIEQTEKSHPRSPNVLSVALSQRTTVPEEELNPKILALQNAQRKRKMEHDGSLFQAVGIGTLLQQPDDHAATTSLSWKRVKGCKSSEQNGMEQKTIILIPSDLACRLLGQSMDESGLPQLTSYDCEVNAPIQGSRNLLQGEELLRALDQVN

Read-out in the first experiment: Heat shock 70 kDa protein 1 (HSPA1A), gene 3303
The experiment can be described thus: LTEA_HepaRG_HSPA1A: Life Technologies and Expression Analysis (LTEA) Assay for Heat shock 70 kDa protein 1 (HSPA1A) using HepaRG (AID 2283502). The settings on record: mRNA level, 48 h; actives raise or lower the signal. In short, it runs like this:
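An oxidative-stress marker readout: HepaRG cells treated 48 h in duplicate with an eight-point series (highest 100 uM) had HSPA1A mRNA quantified by TaqMan qRT-PCR. Activity was fitted in both directions using 0.5% DMSO as baseline.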
For the molecule `CC(=O)CC(c1ccccc1)c1c(O)c2ccccc2oc1=O` (centres undefined), the molecule was called inactive. The same measure, in the same setting: the same measure for `CCc1cc(C2=C(C(=O)O)N(c3ccccc3C(F)(F)F)S(=O)(=O)c3ccccc32)cc2c1OCO2`: “inactive”.

Turning to `CCCCc1nc2cccnc2n1Cc1ccc(-c2ccccc2-c2nnn[nH]2)cc1`, the molecule was classed as inactive. The same measure, in the same setting: with `CCCCC(CC)CO` (centres undefined) the entry was “inactive”; with `CC1=C(C)S(=O)(=O)CCS1(=O)=O`, “inactive”. Still for that read-out and setting: with `CCCCC(CC)COP(=O)(OCC(CC)CCCC)OCC(CC)CCCC` (centres undefined) the entry was “inactive”; with `CC(COCC(C)OC(=O)c1ccccc1)OC(=O)c1ccccc1` (centres undefined), “inactive”.

As for `CC1(C)C(=O)NC(=O)N1CO`, the molecule was classed as inactive. For the molecule `CCCCCCC(CCCCCCCCCCC(=O)OCC(COC(C)=O)OC(C)=O)OC(C)=O` (centres undefined), the result was inactive. Still for that read-out and setting: the same measure for `O=Cc1ccccc1C=O`: “inactive”.

Read-out in another experiment: Hypoxia-inducible factor 1-alpha (Homo sapiens) (UniProt Q16665)
The experiment can be described thus: LTEA_HepaRG_HIF1A: Life Technologies and Expression Analysis (LTEA) Assay for Hypoxia-inducible factor 1 (HIF1A) Trancription factor using HepaRG (AID 2283503).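 Note: HIF1A transcript by TaqMan qRT-PCR normalized to ACTB GAPDH and POLR2A.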 The following applies: mRNA level, 48 h; actives raise or lower the signal. In short, it runs like this:
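Gain- or loss-of-signal HIF1A mRNA changes are fitted against a DMSO baseline. HepaRG cultures receive eight concentrations, highest 100 uM, for 48 h in serum-free induction medium with 0.5% DMSO.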
On to `CCCC[C@H]1CN(CC2CCOCC2)C(=O)OC12CCN(C1(C)CCN(C(=O)c3c(C)ncnc3C)CC1)CC2`, for which the molecule was called inactive. Still for that read-out and setting: the same measure for `CCCCCCCCCCCCCCOS(=O)(=O)O`: “inactive”.

Regarding `OCC(CO)n1cnc(-c2ccc(F)cc2)c1-c1ccnc(Oc2ccccc2)n1`, the molecule was called inactive. The same measure, in the same setting: with `CC(C)(O)c1ccc(CNC(=O)c2cccnc2Oc2ccc(F)cc2)cc1` the entry was “inactive”; with `Cc1cc(SC2=C(O)C[C@@](CCc3ccc(N)cc3)(C(C)C)OC2=O)c(C(C)(C)C)cc1CO`, “inactive”. The same measure, in the same setting: the same measure for `N[C@@H](Cc1c[nH]c2ccccc12)C(=O)O`: “inactive”. The same measure, in the same setting: with `CC(C)c1cccc(C(C)C)c1` the entry was “inactive”. With `CC(=O)S[C@H](C(=O)N[C@H]1Cc2ccccc2[C@H]2CCC[C@@H](C(=O)O)N2C1=O)C(C)C`, the call was inactive. Still for that read-out and setting: the same measure for `COc1ccc(C(=O)Nc2nc3ccccc3c(NCc3ccccc3)c2C#N)cc1`: “inactive”.

Source of the values: PubChem BioAssay (EPA / NIEHS).
